Assay results taken from PubChem BioAssay (EPA / NIEHS).
“And” between values parts separate entries of the source, which are not always exact repeats. Equal entries are not always repeated. The source holds several records for some structures; these can differ, active in one and inactive in another. The source made the active and inactive calls. How the source made its calls: active means hit-call score of the fitted dose curve at least 0.9, where 1 is the maximum; inactive means score below 0.9.

Experiment: ATG_CMV_CIS: Attagene CIS-FACTORIAL HepG2 Assay for human CMV (Internal Marker) (AID 2282928);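 further: endpoint acts as a background internal control marker rather than a target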
Settings: HepG2 CMV promoter reporter, transcription factor profiling; actives raise or lower the signal
Protocol: ATG_CIS is a cell-based, multiplexed-readout assay that uses HepG2, a human liver cell line, with measurements taken at 24 hours after chemical dosing in a 24-well plate.ATG_CMV_CIS is one of 52 assay component(s) measured or calculated from the ATG_CIS assay. It is designed to make measurements of mRNA induction, a form of inducible reporter, as detected with fluorescence intensity signals by Reverse transcription polymerase chain reaction (RT-PCR) and Capillary electrophoresis technology.Data from the assay component ATG_CMV_CIS was analyzed into 1 assay endpoint. This assay endpoint, ATG_CMV_CIS, was analyzed with bidirectional fitting relative to DMSO as the negative control and baseline of activity. Using a type of inducible reporter, measures of mRNA for gain or loss-of-signal activity can be used to understand the background control at the transcription factor-level as they relate to the gene . Furthermore, this assay endpoint can be referred to as a secondary readout, because this assay has produced multiple assay endpoints where this one serves a background control function. To generalize the intended target to other relatable targets, this assay endpoint is annotated to the background measurement intended target family, where the subfamily is internal marker.
Human liver HepG2 cells are transiently transfected with multiple reporter transcription units (MRTUs) in 6-well plates using FuGene 6 reagent (Roche; 3 ml FuGene/1 mg DNA). The MRTU constructs are regulated by a cis-regulating element (promoter). […] A major difference between the CIS and TRANS system is that in CIS activities of endogenous TFs are measured, whereas the TRANS assay evaluates changes in activities of exogenous, chimeric NR-Gal4 proteins. […] At the end of 24 hour incubation, total RNA was isolated using TriZol reagent (Invitrogen). The isolated RNA is then reverse-transcribed using oligo(dT) primer and Mo-MLV reverse transcriptase (Invitrogen) with DNAse I (Ambion) treatment for 30 min. The one-tenth of the produced cDNA was amplified by PCR using Taq DNA polymerase (Invitrogen) and two reporter sequence-specific primers. The PCR products were fluorescently labeled by primer extension with 6-arboxyfluorescein (6-FAM) 5'-labeled reporter sequence-specific primer (2 min at 95 C, 20 s at 68 C and 10 min at 72 C) and these products were digested with 5U of HpaI (New England Biolabs) for 2h at 37 C. The fragments were purified using Qiaquick PCR columns (Qiagen), analyzed on an ABI 3130xL genetic analyzer (Applied Biosystems) with peak positions identified by using a set of X-rhodamine (ROX)-labeled MapMarker1000 molecular weight standards (BioVentures). The raw capillary electrophoresis data was processed using Attagraph software (Attagene).

Row | SMILES | outcome | AC50
1 | C=C/C(C)=C/C/C=C(\C)CCC=C(C)C | inactive | 
2 | CC(O)CN (stereo not given) | inactive | 
3 | C=CC(=O)OCCCCCC | inactive | 
4 | CCC(=O)OC(C)(C)C1CC=C(C)CC1 (stereo not given) | inactive | 
5 | CCC(=O)OC/C=C(\C)CCC=C(C)C | inactive | 
6 | O=C(OCc1ccccc1)c1ccccc1O |  | 64.1 µM (active)
7 | CCC(C)(CCCC(C)C)OC(C)=O (stereo not given) | inactive | 
8 | CCC(C)COC(=O)CC(C)C (stereo not given) | inactive | 
9 | C/C=C(\C)C(=O)OC/C=C(\C)CCC=C(C)C | inactive | 
10 | CC/C(=C(\c1ccccc1)c1ccc(OCCN(C)C)cc1)c1ccccc1 | inactive | 
11 | CCCCN(CCO)CCO | inactive | 
12 | CC(C)N(c1ccccc1)C(C)C | inactive | 
13 | CCOCC(C)O (stereo not given) | inactive | 
14 | c1coc(CNc2ncnc3nc[nH]c23)c1 | inactive | 
15 | CC(=O)Nc1cc(S(=O)(=O)O)cc2cc(S(=O)(=O)O)c(N=Nc3ccccc3)c(O)c12 | inactive | 
16 | OCC=Cc1ccccc1 | inactive | 
17 | CC(C)CCCC(C)(C)O | inactive | 
18 | OCCN1CCOCC1 | inactive | 
19 | CC1=C(C=O)C(C)(C)CCC1 | inactive | 

Row | SMILES | outcome | AC50
20 | CC(O)COCC(C)O (stereo not given) | inactive | 
21 | O=C1CCCCCCCCCCCC(=O)OCCO1 | inactive | 
22 | CCCCOC(=O)C(C)OC(=O)CCC (stereo not given) | inactive | 
23 | NC(=O)NC(N)=O | inactive | 
24 | CC(=O)OC/C=C(C)/C=C/C=C(C)/C=C/C1=C(C)CCCC1(C)C | inactive | 
25 | CC(C)(CO)CO | inactive | 
26 | CCCCCC1C(=O)CCC1CC(=O)OC (stereo not given) | inactive | 
27 | C#C[C@]1(O)CC[C@H]2[C@@H]3CCc4cc(O)ccc4[C@H]3CC[C@@]21C | inactive | 26.4 µM (active) and 26 µM (active) and 26.2 µM (active)
28 | CCC(C)(C)c1cc(O)c(C(C)(C)CC)cc1O |  | 54.3 µM (active)
29 | CC(C)(C)C1CCC(O)CC1 (stereo not given) | inactive | 
30 | CC(=O)CCC=C(C)CCC=C(C)C | inactive | 
31 | C[C@]12CC[C@@H]3c4ccc(O)cc4CC[C@H]3[C@@H]1CC[C@@H]2O | inactive | 19.5 µM (active) [middle of 4 runs]
32 | CCCCC1CCCCC(=O)O1 (stereo not given) | inactive | 
33 | CC(C)N1C(=O)c2ccccc2C1=O | inactive | 
34 | CC(=O)CCC(=O)O | inactive | 
35 | CCCO[Si](OCCC)(OCCC)OCCC | inactive | 
36 | CNC(=C[N+](=O)[O-])NCCSCc1ccc(CN(C)C)o1 | inactive | 
37 | C=CCOC(=O)/C=C\C(=O)OCC=C |  | 63.8 µM (active)
38 | CCCC(O)C(CC)CO (stereo not given) | inactive | 
